Laboratory results: PubChem BioAssay AID1508600 (Functional Genomics Laboratory (NCATS/FGL), 2020)
The whole screen tested about 53,000 sequences, of which about 3,700 (7%) were called active. Many of the other results were omitted from the sample, so actives are more common in it than they were. Unmarked numbers belong to inactive results.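 How the source made its calls: active means gene knockdowns whose robust z-score for IL-1 alpha signal is at least 2 or at most -2, so actives lie on both sides; inactive means the rest.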

Assay: Components of the Cytosolic LPS Sensing Pathway: Gene Identification via Genome-wide siRNA Screen;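 further: robust z of the log signal after scaling to non-targeting control siRNA wells of the plate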
Conditions: RAW264.7 macrophages, IL-1a HTRF, actives lie on both sides, screened at 100 nM (by protocol), cells primed 5 h with Pam3CSK4 first
Method in brief: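 IL-1a HTRF of supernatants after 24 hour LipidA transfection of Pam3CSK4-primed (5 hours) RAW264.7 cells, 48h post-siRNA transfection (100 nM). Scores: percent of plate negative-control median, then log-based robust z-score.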

Sequence	z-score
CCAUUCCAAAGGUAUUAGCTT against Olfr619	-0.244
GGACUACCACAGCCUCUUCTT against Pxn	0.173
CGAAGAAUGACGAUGAUAUTT against Ppp4r3a	-2.41 (active)
GGCUGUGAGAUAGAUCUAATT against Arhgef40	2.07 (active)
GGAAGGAAAACCUUUCAACTT against Cyp2j6	0.975
GCGCAAAGAUGGCUAUUGCTT against Adamts3	1.42
GGCCAGAAAAUUAAGGAGCTT against Faap100	1.15
GGACGUAGCUAUGGAGGAUTT against 1810009A15Rik	-1.83
GAAAUUCUUCCAGUGGAAGTT against Lrp2bp	0.958
GGUGUUCUACUGUGCAUUATT against 9330132A10Rik	0.578
GGCCCAAACACGUGUAAAATT against Kdm5b	0.322
GGAUUUUGGCCAAAUUGGUTT against Slc25a30	-2.08 (active)
GACCAGAAAUUUAAGUGCUTT against Dnajc30	1.5
GCUGAAGGGACUCUAACCATT against Ihh	0.715
GGAAUGAAAGUUCCACUAUTT against Emcn	-0.633
GGUACUUUGGAGAUUGUAATT against Rdh14	-0.462
GGGCAGUGAAAUCCUGUCUTT against Trim16	-2.81 (active)
CGCCAAUGUGAUUAAACUATT against Mak	2.01 (active)
GGCUGUACCAAUCUGACACTT against Pvalb	0.318
GGCUGCCUAACUGAUAACATT against Inpp4b	0.24
GGGCUAUGUACCCUAUAAUTT against Eps8l1	-1.37
GGCAUCGUCACCAAACUGUTT against Fgf11	-2.51 (active)
GGUGUAACUGGGCUGCAUGTT against Avpi1	0.269

Sequence	z-score
GGUGCAUGGAAAAAAAUUATT against Neil2	-0.691
GCUAGUUUCCGUCGCUUUGTT against Cpeb4	0.555
CCAGAUCCUAAAGUCUUUATT against Trpd52l3	0.677
GCAACAAUGUGGUUCCUAUTT against Rab11a	0.616
GGCGAAUGAAGGUUUCUGGTT against Pex11b	-0.581
CCUGCAUUAUUUAUGAAAGTT against Mfap3l	-0.449
GGACUCAAAUGUGAUGCAUTT against Prkcq	-0.718
GCCCUUGCACUAUUUUUCCTT against Olfr1218	0.902
CGCUCACUGGUUUUUAAUUTT against Itpripl2	0.694
GCAAUGAACUAUGAAGGCATT against Npm1	-0.32
GGAAUCAUCUGAACACACATT against Ctcf	-2.18 (active)
GGUGCAUUUUCUAGAAUCATT against Usp45	0.933
GCAACACACCAUAUCAGGATT against Tas2r135	-0.322
GGGUUUUUCAUAAACAAAGTT against Pdcd1lg2	-1.46
GCUAUGAAAGAGGGAAGCUTT against Cyp2c54	0.164
GGCUUAUCAGUCCAUGAAGTT against Dhrs11	-0.601
GGAUACGAAAACGACUGCATT against Pdpr	2.05 (active)
GGAUUGGUUUAGUCAAUAATT against Psmc4	-2.03 (active)
GGUGAUUUAUUCAGUUCAATT against Lmbrd2	-1.13
CCCGUCCCAUCCAUUAUUUTT against Zfp787	-1.19
GCAUCUACCUUCUAUUACUTT against Gpsm1	0.533
GGCAAAAGGGACAAAAACUTT against Gadd45a	-1.64
AUUGCAUUGUAUUCACUUGTT against Psg22	0.777

Sequence	z-score
GGGUGGUGGCAUUAAACUUTT against Stk36	1.75
GGUCAUCCGAUGCUUUGUATT against 4930515G01Rik	-0.513
GGAUCUCAGAUUUACUGUCTT against Dedd2	0.484
GCCUUAUGGUUUUGUAUUUTT against Nap1l1	-2.38 (active)
GGCAAUCCCAUAGAGGCUGTT against Mief2	-2.64 (active)
GGAAGUUGACAAAAUAGUGTT against Dlgap5	0.389
CCGUUGAUAUCCACAUGAATT against Plod3	1.97
GGCAAUAACUGCUUUAUCUTT against Olfr509	-0.68
CCACGUGAAGGAGAGAUGATT against Mob2	1.39
GGAUCUGGUACCCACCCAATT against Jak2	-1.63
GCAGAAUGAGUUCAGACGATT against Mgmt	0.36
GCGAACAUGUGUUUUACGUTT against H4c8	1.14
GGACUGACUCUUUUUUAACTT against Uba3	-0.697
GGAAUUCCCAAGAGAAGGATT against Gk	-5.27 (active)
CCCGGAAACAACACAUUGCTT against Tyrobp	2.88 (active)
GCUGAUCAGAGACCAUUACTT against Cmss1	-2.26 (active)
GGAUUUGGGUUUUCUAUAATT against Cfb	-0.0373
GGCUUUUGGAGAAAAAGGATT against Nus1	1.92
GGUGUGGUCAUUCCAAAUGTT against Ms4a8a	0.042
GGACUAAAUGGUCAAGAUUTT against Rbm8a	-2.74 (active)
GGACUAGCAAGGCAAGUGATT against Dnase2b	1.32
GCUUUUGUGACUCUGCUGATT against Raver1	-1.41
GGUGUACUCUGUUCCCAUGTT against Psmb6	-1.54
